# Experimental data published in PubChem BioAssay AID1159580 (chemical genetic matrix, 2015).
# Screen size: about 5,500 compounds; about 2,000 (36%) were called active. Inconclusive results (about 18%) are left out. Some of the results follow. A number with no mark means an inactive call. No stated cut-off is given here; in the data, active means normalized growth mostly below about 0.91 (no sharp cut-off); inconclusive means no clear call, values can overlap the other calls; inactive means mostly above about 0.92.
# Assay: chemical genetic growth profiling, strain panel (AID 1159580);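 further: tested at 20 µM; growth read once vehicle control cultures reached saturation at 30 °C; 1 = growth at the plate median or of vehicle wells; lower values mean less growth of the strain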
# Conditions: growth OD
smiles,measurement,setting,value
C[C@@H]1CC[C@@]23CCC4(C)[C@@](C=CC5[C@@]6(C)CC[C@H](O)C(C)(C)C6CC[C@]54C)(OC2=O)C3[C@H]1C (stereo partly drawn),normalized growth,"S. cerevisiae deletion strains, locus YJR043C, strain POL32, hits give low values",1
same,normalized growth,"S. cerevisiae deletion strains, locus YJR066W, strain TOR1, hits give low values",0.991
same,normalized growth,"S. cerevisiae deletion strains, locus YJR075W, strain HOC1, hits give low values",1.02
same,normalized growth,"S. cerevisiae deletion strains, locus YKL009W, strain mrt4, hits give low values",1.26 [resistant] (active)
same,normalized growth,"S. cerevisiae deletion strains, locus YKL085W, strain MDH1 (second series), hits give low values",1
same,normalized growth,"S. cerevisiae deletion strains, locus YKL085W, strain MDH1, hits give low values",1
same,normalized growth,"S. cerevisiae deletion strains, locus YKL160W, strain elf1, hits give low values",1.01
same,normalized growth,"S. cerevisiae deletion strains, locus YKL190W, strain CNB1, hits give low values",1.01
same,normalized growth,"S. cerevisiae deletion strains, locus YKR001C, strain vps1, hits give low values",1.06
same,normalized growth,"S. cerevisiae deletion strains, locus YKR026C, strain gcn3, hits give low values",1.01
same,normalized growth,"S. cerevisiae deletion strains, locus YKR091W, strain srl3, hits give low values",1
same,normalized growth,"S. cerevisiae deletion strains, locus YLL001W, strain dnm1, hits give low values",1.02
same,normalized growth,"S. cerevisiae deletion strains, locus YLL026W, hits give low values",1
same,normalized growth,"S. cerevisiae deletion strains, locus YLL041C, strain sdh2, hits give low values",1
same,normalized growth,"S. cerevisiae deletion strains, locus YLR027C, strain aat2, hits give low values",1
same,normalized growth,"S. cerevisiae deletion strains, locus YLR039C, strain RIC1, hits give low values",1.09
same,normalized growth,"S. cerevisiae deletion strains, locus YLR058C, strain SHM2, hits give low values",1.02
same,normalized growth,"S. cerevisiae deletion strains, locus YLR102C, strain apc9, hits give low values",1.03
same,normalized growth,"S. cerevisiae deletion strains, locus YLR113W, strain HOG1, hits give low values",1.02
same,normalized growth,"S. cerevisiae deletion strains, locus YLR221C, strain rsa3, hits give low values",0.998
same,normalized growth,"S. cerevisiae deletion strains, locus YLR258W, strain gsy2, hits give low values",0.996
same,normalized growth,"S. cerevisiae deletion strains, locus YLR262C, strain YPT6 (second series), hits give low values",1.02
same,normalized growth,"S. cerevisiae deletion strains, locus YLR262C, strain YPT6, hits give low values",1.09
same,normalized growth,"S. cerevisiae deletion strains, locus YLR268W, strain sec22, hits give low values",1.03
same,normalized growth,"S. cerevisiae deletion strains, locus YLR320W, strain mms22, hits give low values",1.01
same,normalized growth,"S. cerevisiae deletion strains, locus YLR330W, strain CHS5, hits give low values",1.03
same,normalized growth,"S. cerevisiae deletion strains, locus YLR342W, strain FKS1 (second series), hits give low values",1.02
same,normalized growth,"S. cerevisiae deletion strains, locus YLR342W, strain FKS1, hits give low values",1.01
same,normalized growth,"S. cerevisiae deletion strains, locus YLR357W, strain rsc2, hits give low values",1.07
same,normalized growth,"S. cerevisiae deletion strains, locus YLR370C, strain arc18, hits give low values",1.01
same,normalized growth,"S. cerevisiae deletion strains, locus YLR371W, strain rom2, hits give low values",1.29 [resistant] (active)
same,normalized growth,"S. cerevisiae deletion strains, locus YLR384C, strain iki3, hits give low values",0.981
same,normalized growth,"S. cerevisiae deletion strains, locus YLR418C, strain cdc73, hits give low values",1.07
same,normalized growth,"S. cerevisiae deletion strains, locus YML016C, strain PPZ1, hits give low values",1.01
same,normalized growth,"S. cerevisiae deletion strains, locus YML032C, strain rad52, hits give low values",1.02
same,normalized growth,"S. cerevisiae deletion strains, locus YML120C, strain ndi1, hits give low values",1
same,normalized growth,"S. cerevisiae deletion strains, locus YML124C, strain tub3, hits give low values",1
same,normalized growth,"S. cerevisiae deletion strains, locus YMR058W, strain fet3, hits give low values",1
same,normalized growth,"S. cerevisiae deletion strains, locus YMR078C, strain ctf18, hits give low values",0.991
same,normalized growth,"S. cerevisiae deletion strains, locus YMR125W, strain sto1, hits give low values",1.01
same,normalized growth,"S. cerevisiae deletion strains, locus YMR129W, hits give low values",0.997
same,normalized growth,"S. cerevisiae deletion strains, locus YMR205C, strain PFK2, hits give low values",1.02
same,normalized growth,"S. cerevisiae deletion strains, locus YMR223W, strain ubp8, hits give low values",1.08
same,normalized growth,"S. cerevisiae deletion strains, locus YMR231W, strain pep5, hits give low values",0.98
same,normalized growth,"S. cerevisiae deletion strains, locus YMR307W, strain GAS1, hits give low values",1.13
same,normalized growth,"S. cerevisiae deletion strains, locus YNL067W, strain RPL9B, hits give low values",1.01
same,normalized growth,"S. cerevisiae deletion strains, locus YNL071W, strain lat1, hits give low values",1.01
same,normalized growth,"S. cerevisiae deletion strains, locus YNL183C, strain NPR1, hits give low values",0.998
same,normalized growth,"S. cerevisiae deletion strains, locus YNL209W, strain ssb2, hits give low values",1.01
same,normalized growth,"S. cerevisiae deletion strains, locus YNL233W, strain BNI4, hits give low values",1.05
same,normalized growth,"S. cerevisiae deletion strains, locus YNL248C, strain rpa49, hits give low values",1.01
same,normalized growth,"S. cerevisiae deletion strains, locus YNL250W, strain rad50, hits give low values",1
same,normalized growth,"S. cerevisiae deletion strains, locus YNL271C, strain bni1, hits give low values",0.994
same,normalized growth,"S. cerevisiae deletion strains, locus YNL298W, strain CLA4, hits give low values",1
same,normalized growth,"S. cerevisiae deletion strains, locus YNL307C, strain MCK1, hits give low values",1
same,normalized growth,"S. cerevisiae deletion strains, locus YNL322C, strain KRE1 (second series), hits give low values",0.998
same,normalized growth,"S. cerevisiae deletion strains, locus YNR049C, strain mso1, hits give low values",1.01
same,normalized growth,"S. cerevisiae deletion strains, locus YNR052C, strain pop2, hits give low values",1.02
same,normalized growth,"S. cerevisiae deletion strains, locus YOL006C, strain TOP1, hits give low values",1.08
same,normalized growth,"S. cerevisiae deletion strains, locus YOL012C, strain htz1",2.58 [resistant] (active)
same,normalized growth,"S. cerevisiae deletion strains, locus YOL147C, strain pex11, hits give low values",1.01
same,normalized growth,"S. cerevisiae deletion strains, locus YOR001W, strain rrp6, hits give low values",1
same,normalized growth,"S. cerevisiae deletion strains, locus YOR061W, strain CKA2, hits give low values",1.01
same,normalized growth,"S. cerevisiae deletion strains, locus YOR069W, strain VPS5, hits give low values",1.01
same,normalized growth,"S. cerevisiae deletion strains, locus YOR070C, strain gyp1, hits give low values",1.03
same,normalized growth,"S. cerevisiae deletion strains, locus YOR080W, strain dia2, hits give low values",1.09
same,normalized growth,"S. cerevisiae deletion strains, locus YOR083W, strain WHI5, hits give low values",1.01
same,normalized growth,"S. cerevisiae deletion strains, locus YOR106W, strain vam3, hits give low values",1.02
same,normalized growth,"S. cerevisiae deletion strains, locus YOR136W, strain idh2, hits give low values",1.06
same,normalized growth,"S. cerevisiae deletion strains, locus YOR144C, strain elg1, hits give low values",0.997
same,normalized growth,"S. cerevisiae deletion strains, locus YOR184W, strain ser1, hits give low values",1.05
same,normalized growth,"S. cerevisiae deletion strains, locus YOR231W, strain MKK1, hits give low values",1.02
same,normalized growth,"S. cerevisiae deletion strains, locus YOR265W, strain rbl2, hits give low values",1.01
same,normalized growth,"S. cerevisiae deletion strains, locus YOR270C, strain vph1, hits give low values",1.05
same,normalized growth,"S. cerevisiae deletion strains, locus YOR290C, strain snf2, hits give low values",1
same,normalized growth,"S. cerevisiae deletion strains, locus YOR316C, strain cot1, hits give low values",1.03
same,normalized growth,"S. cerevisiae deletion strains, locus YPL051W, strain arl3, hits give low values",1.02
same,normalized growth,"S. cerevisiae deletion strains, locus YPL055C, strain LGE1, hits give low values",1.06
same,normalized growth,"S. cerevisiae deletion strains, locus YPL078C, strain atp4, hits give low values",1.02
same,normalized growth,"S. cerevisiae deletion strains, locus YPL106C, strain sse1, hits give low values",1.03
same,normalized growth,"S. cerevisiae deletion strains, locus YPL240C, strain hsp82, hits give low values",1
same,normalized growth,"S. cerevisiae deletion strains, locus YPL256C, strain CLN2, hits give low values",1.06
same,normalized growth,"S. cerevisiae deletion strains, locus YPR119W, strain clb2, hits give low values",0.986
same,normalized growth,"S. cerevisiae deletion strains, locus YPR141C, strain kar3, hits give low values",1
same,normalized growth,"S. cerevisiae deletion strains, locus YPR163C, strain tif3, hits give low values",1
same,normalized growth,"S. cerevisiae deletion strains, locus YPR167C, strain met16, hits give low values",1.05
same,normalized growth,"S. cerevisiae deletion strains, strain wtn01, hits give low values",1
same,normalized growth,"S. cerevisiae strains, strain wild type, hits give low values",1.02
